Measurements as given in PubChem BioAssay AID624300 (Southern Research Specialized Biocontainment Screening …, 2012).
Among all 2,400 compounds or so, about 360 (15%) were called active. Only a sample is shown. Entries with a potency or affinity are not part of this list. A number with no mark means an inactive call.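 Rule for the calls: active = viability falls under 70% at one or more tested concentrations, taken as toxicity; inactive = viability stays over 70% at every dose.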

Test: viability loss in HeLa cells – cytotoxicity control for MgcRacGAP inhibitor project, dose response (AID 624300);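 note: 100% = median of untreated control wells on the same plate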
Settings: CellTiter-Glo luminescence, 24 h; series mostly up to 100 µM; viability: at the top concentration

SMILES | viability
COc1ccc2cc(C(=O)Nc3ccc(O)cc3)sc(=O)c2c1OC | 99.2%
CC(C)(C)NC(=S)Nc1ccc(Nc2ccccc2)cc1 | 100%
Oc1ccc(Cl)cc1C=Nc1ccc2c3c(cccc13)CC2 | 99.6%
CC(=O)N1CCN(c2ccc(NCc3ccc4c(c3)OCO4)cc2)CC1 | 95.3%
O=C(Nc1ccc(O)cc1)c1ccc2c(c1)C(=O)N(Cc1ccccc1)C2=O | 98%
Nc1c(/C=C2/C=CC(=O)C(O)=C2)c(=O)nc2sc(CC(=O)N3CCOCC3)nn12 | 97.2%
Cc1ccc(-c2csc3n[nH]c(=S)n23)cc1 | 94%
COc1cc(/C=C/C(=O)OCC(=O)Nc2cc(S(=O)(=O)N3CCCCC3)ccc2C)ccc1O | 91.2%
COc1cc(/C=C2\SC(=S)N(NC(=O)c3cccc(O)c3)C2=O)ccc1O | 106%
COc1cc(/C=c2\sc3n(c2=O)CCCN=3)ccc1O | 92.2%
COc1cc(C=C2CN(C)C(=O)C2=O)ccc1O | 90.1%
COc1cc(/C=C2\SC(c3ccc(C)cc3)=NC2=O)cc(OC)c1O | 89%
COc1cc(/C=C2\SC(=S)N(NC(=O)c3ccc(O)cc3)C2=O)ccc1O | 95.7%
COc1cc(/C=C2\SC(N)=NC2=O)cc(Cl)c1O | 89%
CNc1nc2c3ccccc3n(C(C)=O)c2s1 | 97.2%
COc1ccc(C2NC(=O)C(C#N)=C(S)N2c2ccccc2)cc1OC (stereo not drawn) | 91.9%
CCOCCCNc1nc(=S)[nH]c2cc(OC)c(OC)cc12 | 94.4%
COc1ccc(CN(C)CCc2ccccn2)c(OC)c1OC | 105%
CN(C)c1ncnc2c1NC1=C(S2)C(=NCCCC(=O)O)CC(C)(C)C1 | 95.6%
O=C(N/N=C/c1ccc(O)cc1)c1csc2ccccc12 | 93.1%
COc1cc(/C=N/NC(=O)CCc2n[nH]c(=O)[nH]c2=O)ccc1O | 104%
CN1CCN(CCOCCOc2ccc(Br)cc2Cl)CC1 | 97%
Clc1cc(Br)ccc1OCCOCCN1CCCC1 | 95.9%
CCCCn1c(=S)[nH]c2c(=O)n(C)c(=O)n(C)c21 | 101%
O=[N+]([O-])/C(C=Nc1ccccc1O)=C\Nc1ccccc1O | 99.3%

SMILES | viability
CN(Cc1ccccc1)C(=O)C1CCCN(Cc2ccc(Cl)cc2)C1 (stereo not drawn) | 90.4%
COc1cc(/C=N/NC(=O)c2ccccc2NS(=O)(=O)c2cccs2)ccc1O | 101%
COC(=O)C1=C(C)N(Cc2ccco2)C(=O)C1 | 99.1%
CCOc1cc(/C=C2\C(=O)N(Cc3ccco3)C(C)=C2C(=O)OC)ccc1O | 88.9%
Oc1ccc(Br)cc1C=Nc1ccc2c3c(cccc13)CC2 | 99.1%
C#CCOCCOCCOCCNc1nc(N2CCN(C(=O)C([C@@H](C)O)n3cc([C@@H](N)CCCCN)nn3)CC2)nc(N2CCN(C(=O)[C@H](CCCN=C(N)N)n3cc(C(N)[C@@H](C)CC)nn3)CC2)n1 (stereo partly drawn) | 102%
CCC(CC)N1CCN(C(=O)c2cccc(Cl)c2)CC1 | 100%
COc1cc(/C(C)=N/N2CCN(c3ccccc3OC)CC2)ccc1O | 98.8%
CN(C)C(=S)N=c1ssc(=S)n1Cc1cccnc1 | 117%
COc1cc(/C=N/n2c(-c3cc(C)[nH]n3)n[nH]c2=S)cc(OC)c1OC | 95.3%
COc1c(-c2ccc(O)c(O)c2)oc2cc(O)cc(O)c2c1=O | 93.9%
O=c1oc(-c2ccc(O)c(O)c2)cc2cccc(O)c12 | 75.5%
CCOC(=O)c1[nH]c2ccccc2c1NC(=S)Nc1cc(C)ccc1C | 101%
O=C(CN1CCN(c2ccc(O)cc2)CC1)Nc1ccccc1C(=O)NCCc1ccccc1 | 103%
S=c1[nH]nc(-c2ccco2)n1/N=C/c1ccc(Cl)cc1 | 90.3%
COc1cc2c(cc1OC)C1(CCCC1)C(N)=C2C#N | 96.8%
Oc1cc(O)cc(-c2cc3ccc(O)cc3o2)c1 | 109%
COc1ccc(NC2CCCN(C(=O)C3=NNC(=O)CC3)C2)cc1 (stereo not drawn) | 100%
N#Cc1ccccc1OCCCN1CCC(Cc2ccccc2)CC1 | 83.8%
Cc1nnc(N=c2ssnc2Cl)o1 | 97.2%
COc1cc(C(C)=NNC(=O)c2ccncc2)ccc1O | 95%
CCCn1c(=O)c2ccccc2n2c(SCCNCCO)nnc12 | 98.8%
Cc1ccc(NCc2ccccc2O)cc1C | 90.7%
O=C1OCC/C1=C\c1ccc(O)cc1 | 100%
COc1cc(/C=N/NC(=O)/C(=C/c2ccccc2)CCO)ccc1O | 96.7%

SMILES | viability
CCN(CC)CCOC(=O)c1ccc(N/C=C(/C#N)c2nc(-c3ccc4c(c3)OCO4)cs2)cc1 | 97%
COc1ccc(-c2cc(C(=O)Nc3ccc(O)cc3)c3ccccc3n2)cc1OC | 85.8%
Cc1cc(NC(=O)c2sc3ccccc3c2O)no1 | 97.1%
COc1cccc(C(=O)N2CCN(C3CCN(Cc4ccccc4)CC3)CC2)c1OC | 102%
CCN(CC)c1ccc(NC(=O)CN2CCN(c3ccccn3)CC2)cc1 | 102%
O=C(/C(=C/c1cccnc1)n1ccnc1)c1ccc(Cl)cc1Cl | 81.6%
O=C(N/N=C/c1ccc(O)cc1)NC12CC3CC(CC(C3)C1)C2 | 100%
CCOc1cc(/C=N/NC(=O)c2cc(C3CC3)[nH]n2)ccc1O | 112%
CCOc1cc(/C=N/NC(=O)C2CCCC2)ccc1O | 102%
CCOc1cc(/C=N/NC(=O)C(OC)c2ccccc2)ccc1O (stereo not drawn) | 101%
CCOc1cc(C=NNC(=O)CCCC(=O)NN=Cc2ccc(O)c(OCC)c2)ccc1O | 104%
COc1cc(/C=N/NC(=S)NCCN2CCOCC2)ccc1O | 94.8%
COc1cc(/C=N/NC(=O)CC(=O)NC2CCCCC2)ccc1O | 98.5%
COc1cc(/C=N\NC(=O)C2CC3C=CC2C3)ccc1O (stereo not drawn) | 96.2%
CSc1nc(O)c(/C=C2\C=Nc3ccccc32)[nH]1 | 90.4%
COc1ccc(NC2CCCN(C(=O)c3ccc(C)c(N4CCNC4=O)c3)C2)cc1 (stereo not drawn) | 98.6%
CCOCCCNCC(=O)NCC1CCCCC1 | 102%
COc1cc(NC(=O)COC(=O)/C=C/c2ccc(O)c(OC)c2)cc(OC)c1 | 92.4%
Nc1ccc(N2CCN(c3ccccc3)CC2)c(F)c1 | 101%
O=C1CSC(=S)N1Nc1ccccc1 | 100%
Nc1ccc(N=Nc2ccc(O)cc2)c(N)n1 | 81.5%
Cc1ccc(N2C(S)=C(C#N)C(=O)NC23CCCCC3)cc1 | 96.6%
Cc1cccc(-n2c(=O)c3ccccc3n3c(=S)[nH]nc23)c1C | 104%
